This excerpt belongs to a sample that is enriched for hits.
aGal spleen mod: alpha-galactosidase A (human) modulation. AID 2107. actives 0.008% (n = 240,000). human spleen homogenate, 4MU-alpha-Gal fluorescence, 40 min. Potency, µM (doses to about 80 µM), for inactives: at the highest dose activity change, negative = inhibition, hits mostly inhibitors. P06280;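 also: potency is read from the fitted curve at half-maximal effect; 0% = enzyme with vehicle and -100% = no enzyme basal signal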
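Human spleen homogenate (1 ug) was the enzyme source, with 4-methylumbelliferyl-alpha-D-galactopyranoside (1 mM final) in pH 5.0 citrate buffer with 0.01% Tween-20. Compounds were titrated; after 40 min at 37C, NaOH/glycine stop, 4-MU fluorescence read; AC50 from Hill fits.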
GLA inh pH 4.5: inhibitors of human alpha-galactosidase A at pH 4.5 | 230,000 tested, under 10 active | AID 1467 | purified enzyme, 4-MU-alpha-Gal fluorescence, pH 4.5 | activity change, negative = inhibition, % at 105 µM;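 also: 0% = full activity with enzyme and -100% = basal without enzyme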
MLL CXXC-DNA inh: inhibitors of human MLL CXXC domain-DNA interaction; Potency, µM (series often up to 115 µM), inactives show at the top dose activity change, negative = inhibition, most hits filed as inhibitors; Q03164; actives 0.037% (n = 290,000); MLL-CXXC / FITC-HOXA9 DNA fluorescence polarization; active = well fitted inhibition curve with a large enough effect in the polarisation, with a control signal flat, not every such curve was filed as active; inconclusive = small, poorly fitted or top-dose-only effect, or effect the other way, or a change in a side signal; inactive = no such curve, though single readings can be large or run the other way; the % refers to the polarisation; also: potency is read from the fitted curve at half-maximal effect
Target sequence (Q03164 whole entry, looked up, the tested form may be a part): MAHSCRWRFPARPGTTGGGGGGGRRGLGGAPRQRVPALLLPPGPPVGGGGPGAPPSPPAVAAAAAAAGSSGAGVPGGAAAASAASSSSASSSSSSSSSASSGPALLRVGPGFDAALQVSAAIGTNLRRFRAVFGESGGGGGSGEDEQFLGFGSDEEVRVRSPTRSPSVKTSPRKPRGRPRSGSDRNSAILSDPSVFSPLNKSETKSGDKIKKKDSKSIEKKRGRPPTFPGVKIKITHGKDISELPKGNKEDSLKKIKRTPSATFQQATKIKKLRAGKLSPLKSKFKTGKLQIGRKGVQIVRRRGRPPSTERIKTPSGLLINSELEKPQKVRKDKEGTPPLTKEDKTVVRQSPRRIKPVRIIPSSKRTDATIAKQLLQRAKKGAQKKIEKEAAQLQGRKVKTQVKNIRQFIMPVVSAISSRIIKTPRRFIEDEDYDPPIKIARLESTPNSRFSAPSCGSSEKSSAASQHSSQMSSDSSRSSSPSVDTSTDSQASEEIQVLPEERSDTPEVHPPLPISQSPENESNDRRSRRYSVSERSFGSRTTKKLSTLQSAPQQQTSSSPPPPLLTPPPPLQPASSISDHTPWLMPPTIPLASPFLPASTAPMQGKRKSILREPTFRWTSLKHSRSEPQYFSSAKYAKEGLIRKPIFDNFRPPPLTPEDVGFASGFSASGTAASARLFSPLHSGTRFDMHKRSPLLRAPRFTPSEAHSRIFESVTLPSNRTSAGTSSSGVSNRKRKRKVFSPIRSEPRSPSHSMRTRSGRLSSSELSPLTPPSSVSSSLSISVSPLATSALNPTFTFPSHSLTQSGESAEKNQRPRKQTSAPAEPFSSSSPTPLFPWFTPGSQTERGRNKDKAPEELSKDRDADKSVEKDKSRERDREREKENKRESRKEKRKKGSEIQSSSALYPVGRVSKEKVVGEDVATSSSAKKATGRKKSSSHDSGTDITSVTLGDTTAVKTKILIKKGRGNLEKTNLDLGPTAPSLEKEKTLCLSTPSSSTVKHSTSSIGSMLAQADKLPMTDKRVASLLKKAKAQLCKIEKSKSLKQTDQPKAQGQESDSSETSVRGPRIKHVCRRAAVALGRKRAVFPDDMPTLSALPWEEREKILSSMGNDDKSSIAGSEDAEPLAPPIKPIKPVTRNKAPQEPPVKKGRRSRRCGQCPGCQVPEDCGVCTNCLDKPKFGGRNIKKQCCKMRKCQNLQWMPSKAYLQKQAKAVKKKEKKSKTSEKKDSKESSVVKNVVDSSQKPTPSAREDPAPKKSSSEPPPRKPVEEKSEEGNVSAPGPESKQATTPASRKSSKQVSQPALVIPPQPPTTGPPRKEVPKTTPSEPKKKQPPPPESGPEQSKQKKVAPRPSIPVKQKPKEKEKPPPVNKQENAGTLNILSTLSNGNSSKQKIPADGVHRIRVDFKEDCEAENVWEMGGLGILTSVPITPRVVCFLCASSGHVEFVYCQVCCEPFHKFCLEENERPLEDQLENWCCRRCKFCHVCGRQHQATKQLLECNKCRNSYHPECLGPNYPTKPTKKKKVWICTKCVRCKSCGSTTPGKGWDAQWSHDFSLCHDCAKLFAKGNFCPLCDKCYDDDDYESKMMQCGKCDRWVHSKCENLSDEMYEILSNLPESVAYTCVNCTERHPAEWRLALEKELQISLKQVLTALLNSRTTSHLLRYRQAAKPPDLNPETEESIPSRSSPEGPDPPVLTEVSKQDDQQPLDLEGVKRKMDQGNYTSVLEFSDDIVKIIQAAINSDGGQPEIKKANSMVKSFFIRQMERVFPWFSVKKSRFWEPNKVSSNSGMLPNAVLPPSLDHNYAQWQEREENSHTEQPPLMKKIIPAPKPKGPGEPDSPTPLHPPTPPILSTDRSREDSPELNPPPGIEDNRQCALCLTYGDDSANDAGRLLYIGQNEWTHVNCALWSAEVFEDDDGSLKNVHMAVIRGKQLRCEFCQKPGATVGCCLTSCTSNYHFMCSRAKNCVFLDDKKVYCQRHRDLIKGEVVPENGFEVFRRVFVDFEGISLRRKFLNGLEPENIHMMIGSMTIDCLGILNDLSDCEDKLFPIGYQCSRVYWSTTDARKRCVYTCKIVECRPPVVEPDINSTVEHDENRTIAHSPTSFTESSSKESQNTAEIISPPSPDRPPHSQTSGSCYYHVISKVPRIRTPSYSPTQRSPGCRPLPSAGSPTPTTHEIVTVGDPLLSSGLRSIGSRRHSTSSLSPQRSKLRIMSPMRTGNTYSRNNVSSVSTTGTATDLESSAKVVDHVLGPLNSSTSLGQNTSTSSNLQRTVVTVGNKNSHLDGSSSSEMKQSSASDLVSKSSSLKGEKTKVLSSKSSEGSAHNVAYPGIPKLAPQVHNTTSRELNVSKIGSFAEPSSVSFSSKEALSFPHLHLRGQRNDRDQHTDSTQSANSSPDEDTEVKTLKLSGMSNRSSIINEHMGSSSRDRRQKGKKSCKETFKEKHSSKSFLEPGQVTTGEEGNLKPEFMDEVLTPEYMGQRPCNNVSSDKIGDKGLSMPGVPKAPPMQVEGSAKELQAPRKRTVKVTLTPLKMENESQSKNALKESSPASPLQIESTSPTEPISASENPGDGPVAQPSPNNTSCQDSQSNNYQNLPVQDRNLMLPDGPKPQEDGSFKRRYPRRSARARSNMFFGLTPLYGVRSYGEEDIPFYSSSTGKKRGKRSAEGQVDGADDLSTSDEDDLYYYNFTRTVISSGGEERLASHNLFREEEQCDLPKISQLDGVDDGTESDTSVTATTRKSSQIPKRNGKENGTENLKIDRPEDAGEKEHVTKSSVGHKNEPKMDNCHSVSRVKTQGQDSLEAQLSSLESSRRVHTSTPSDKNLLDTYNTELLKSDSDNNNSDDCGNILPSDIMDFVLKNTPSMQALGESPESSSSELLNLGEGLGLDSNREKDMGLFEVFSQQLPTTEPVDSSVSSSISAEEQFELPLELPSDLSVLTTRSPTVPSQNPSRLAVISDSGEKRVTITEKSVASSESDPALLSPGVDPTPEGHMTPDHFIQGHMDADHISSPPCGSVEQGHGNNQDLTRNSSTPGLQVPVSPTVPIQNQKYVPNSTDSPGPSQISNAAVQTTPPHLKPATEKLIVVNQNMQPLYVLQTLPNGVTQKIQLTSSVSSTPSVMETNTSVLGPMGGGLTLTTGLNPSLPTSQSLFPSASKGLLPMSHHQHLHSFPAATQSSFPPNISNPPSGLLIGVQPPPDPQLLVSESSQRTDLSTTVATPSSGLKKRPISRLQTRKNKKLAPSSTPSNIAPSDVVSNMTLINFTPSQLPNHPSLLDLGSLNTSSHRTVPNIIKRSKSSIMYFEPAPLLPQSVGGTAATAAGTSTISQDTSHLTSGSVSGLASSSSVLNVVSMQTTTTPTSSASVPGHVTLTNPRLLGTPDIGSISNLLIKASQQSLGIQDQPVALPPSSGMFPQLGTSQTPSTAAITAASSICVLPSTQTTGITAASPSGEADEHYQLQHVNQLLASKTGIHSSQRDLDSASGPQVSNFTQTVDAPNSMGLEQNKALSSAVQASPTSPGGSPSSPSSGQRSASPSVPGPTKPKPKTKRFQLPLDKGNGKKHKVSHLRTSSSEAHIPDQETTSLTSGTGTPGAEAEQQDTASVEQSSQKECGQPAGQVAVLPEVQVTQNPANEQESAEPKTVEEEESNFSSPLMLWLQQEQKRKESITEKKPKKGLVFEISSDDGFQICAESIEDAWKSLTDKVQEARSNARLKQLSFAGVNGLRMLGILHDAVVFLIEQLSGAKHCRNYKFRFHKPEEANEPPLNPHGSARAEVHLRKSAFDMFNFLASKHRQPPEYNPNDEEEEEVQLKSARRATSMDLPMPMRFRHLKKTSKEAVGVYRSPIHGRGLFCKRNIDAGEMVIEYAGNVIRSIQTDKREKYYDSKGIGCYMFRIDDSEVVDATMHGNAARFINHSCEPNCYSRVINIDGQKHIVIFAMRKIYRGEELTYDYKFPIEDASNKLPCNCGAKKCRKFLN
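Purified MLL-CXXC (added from a 7 uM solution) was preincubated 5 min at ambient with pinned compounds in 50 mM Tris-HCl pH 7.5, 50 mM NaCl, 1 mM DTT, 0.05% BSA. Fluorescein-labeled HOX-A9 DNA (50 nM solution) followed, 30 min, then polarization read.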
Menin MLL FP FL: inhibitors of human menin-MLL interaction, wild-type MLL peptide | Fluorescence polarization, fluorescein-MLL peptide displacement from menin | FP activity change, % at 61.4 µM | 290,000 tested, under 10 active | AID 1766; active = well fitted curve in the direction sought with a large enough effect in the polarisation, not every such curve was filed as active; inconclusive = small, poorly fitted or top-dose-only effect, or effect the other way, or a change in a side signal; inactive = no such curve, though single readings can be large or run the other way; the % refers to the polarisation; also: % of control where 0% means no effect
Integrin act MD: activates integrin-mediated alleviation for muscular dystrophy; alpha7betagal myoblasts, beta-gal FDG fluorescence, 48 h; Potency, µM (top dose mostly 38.3 µM), for the others: top-dose activation, usual class: activators; actives 0.064% (n = 350,000); AID 624291;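 also: potency is read from the fitted curve at half-maximal effect; 100% = response of the positive control SU9516; nearly all actives have a fitted effect of over 60% in size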
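alpha7betagal+/- myoblasts (passage 13, 250/well) treated 48 h at 37C with compounds at 1:260 dilution of DMSO stock. Lysed, then beta-galactosidase activity read as FDG fluorescence (ex 480/em 540) after 30 min, with pre-read for autofluorescence.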
Menin-MLL TR inh: menin-MLL binding inhibition, Texas Red mutant peptide; Menin + Texas Red MLL mutant peptide, fluorescence polarization; Potency, µM (top dose mostly 61.6 µM), for inactives: at the top dose FP activity change, negative = inhibition, most hits filed as inhibitors; actives 0.23% (n = 270,000); active = well fitted inhibition curve with a large enough effect in the polarisation, with a control signal flat, not every such curve was filed as active; inconclusive = small, poorly fitted or top-dose-only effect, or effect the other way, or a change in a side signal; inactive = no such curve, though single readings can be large or run the other way; the % refers to the polarisation; also: potency is read from the fitted curve at half-maximal effect; % of control where 0% means no effect
MLL CXXC FP-Fl: inhibitors of human MLL CXXC domain-DNA interaction; shares compounds with MLL CXXC-DNA inh; MLL CXXC-DNA binding, fluorescein FP; Potency, µM (series often up to 345 µM), inactives show at the top dose activity change, negative = inhibition, hits mostly inhibitors; actives 70% (n = 200); AID 624160; also: potency is read from the fitted curve at half-maximal effect; nearly all actives have a fitted effect of over 80% in size
MLL CXXC TxRed: inhibitors of human MLL CXXC domain-DNA interaction, Texas Red format | AID 624161 | MLL CXXC-DNA binding, Texas Red fluorescence polarization | shares compounds with MLL CXXC-DNA inh | Potency, µM (series often up to 345 µM), without a hit: at the top dose activity change, negative = inhibition, hits mostly inhibitors | actives 40% (n = 200); also: potency is read from the fitted curve at half-maximal effect; % is scaled to controls: 0 for no effect and ±100 for the full control effect; nearly all actives have a fitted effect of over 75% in size
MLL CXXC TRF: disrupts human MLL CXXC domain binding to DNA by HTRF; shares compounds with MLL CXXC-DNA inh; MLL CXXC-DNA binding, HTRF, biochemical; Potency, µM (doses to about 172 µM), inactives show at the top dose activity change, negative = inhibition, most hits filed as inhibitors; actives 30% (n = 210); also: % is scaled to controls: 0 for no effect and ±100 for the full control effect; nearly all actives have a fitted effect of over 80% in size
* = called active by the depositor; ? = inconclusive; / = no result shown; [ ] = dose if it differs, or a comment. Unless noted, calls follow the shape of the dose curve; as a rule, active = well fitted curve in the direction sought with a large enough effect; inconclusive = small, poorly fitted or top-dose-only effect, or another doubt; inactive = no such curve, though single readings can be large; an effect the other way counts as inactive or inconclusive.

SMILES	aGal spleen mod	GLA inh pH 4.5	MLL CXXC-DNA inh	Menin MLL FP FL	Integrin act MD	Menin-MLL TR inh	MLL CXXC FP-Fl	MLL CXXC TxRed	MLL CXXC TRF
COc1cccc([C@@H]2Oc3ccc(Br)cc3C[C@H]2OC(=O)N[C@H](C)C2CCCCC2)c1	19%	-6	/	0	/	-8%	/	/	/
CSCC[C@@H]1NC(=O)C/C=C\[C@@H](C)COC(=O)[C@@H](CCSC)NC(=O)C/C=C\[C@@H](C)COC1=O	-1%[17.5 µM]	/	/	1[11.7 µM]	/	1%[11.7 µM]	/	/	/
COc1cc2c(cc1O)CCN[C@@]21CS[C@H]2c3c(OC(C)=O)c(C)c4c(c3C(COC1=O)N1C2C2c3c(cc(C)c(OC)c3O)CC([C@@H]1O)N2C)OCO4 (stereo partly specified)	/	/	11%	-1	/	-1%	/	/	/
CC(=O)Oc1ccc2c(c1)Oc1cc(OC(C)=O)ccc1C21OC(=O)c2ccccc21	-2%	-13	?	?	-710%	?	0.022µM*	34%	3%
Cc1cc(O)cc(O)c1C(=O)OC1(C)C(=O)C=C2C=C(/C=C/C(=O)O)OC=C2C1=O (stereo unspecified)	-4%	-9	/	?	/	0%	/	/	/
COc1ccc(CNc2nc(-c3ccc(N(C)C)cc3)nc3ccccc23)c(OC)c1	2%	/	/	-3	/	?	/	/	/
CCCCc1cc2c(cn1)=C(OC(=O)CCC(=O)OC)C(C)(OC(=O)CC)C(=O)C=2 (stereo unspecified)	-9%[17.5 µM]	9	/	2[11.7 µM]	/	-12%[11.7 µM]	/	/	/
Cc1ccc(S(=O)(=O)NCC(c2ccco2)N2CCOCC2)cc1 (stereo unspecified)	6%	-5	-1%	1	?	-7%	/	/	/
O=C(Nc1cccc(Cl)c1)OCC#CCCl	14%	/	/	?	/	?	/	/	/
O=c1[nH]c(-[n+]2ccccc2)c(/C=N/NC([S-])=Nc2ccccc2)s1	9%	-10	35µM*	?	6%	/	?	?	30%
O=c1nc2c(O)cccn2c2c1c(=O)[nH]c1ccccc12	8%	-15	32µM*	?	8%	0%	4µM*	?	?
Cc1cccc(-n2c(C)cc(C=C3C(=O)c4ccccc4C3=O)c2C)c1	-8%	-3	32µM*	?	20%	?	142µM*	?	41%
CO[C@@H]1COC(=O)C/C=C\[C@H](C)[C@H](OC)COC(=O)[C@H]2CCCN2C(=O)C/C=C\[C@H]1C	-1%[17.5 µM]	/	/	3[11.7 µM]	/	-21%[11.7 µM]	/	/	/
O=C(O)/C=C/C(=O)c1c(-c2ccccc2)[nH]c2ccccc12	/	/	?	5	13%	80%	7.1µM*	159µM*	49µM*
COc1ccc(-c2nn(-c3ccccc3)cc2/C=C/C(=O)OCC(=O)Nc2ccc(C#N)cc2)cc1	1%	3	?	6	-23%	?	68%	?	5%
Cc1ccnn1CC(=O)N/N=C/c1cn[nH]c1-c1ccc(F)cc1	-14%	5	4%	0	-40%	/	/	/	/
C=CCn1c(COc2ccccc2)nnc1SCc1ccc(C#N)cc1	0%	2	5%	0	-4%	-14%	/	/	/
O=C1c2ccccc2-c2n[nH]c3cccc1c23	12%	-15	?	?	-32%	?	36µM*	?	18%
COc1cc(/C=C2\C(=O)NN(c3ccc(C)cc3)C2=O)cc([N+](=O)[O-])c1O	3%	-4	22µM*	3	7%	?	18µM*	89µM*	97%
CO/N=C(/C(=O)N[C@@H]1C(=O)N2C(C(=O)O)=C(CSC(=O)c3ccco3)CSC12)c1csc(N)n1 (stereo partly specified)	/	/	67%	-4	/	-5%	/	/	/
CCCCNC(=O)CC(C(=O)N1CCc2ccccc21)n1ccnc1 (stereo unspecified)	8%	6	-9%	0	20%[7.66 µM]	6%	/	/	/
S=C(NC1CCCCC1)N1CCN(C2CCCCC2)CC1	-6%	3	?	-11	-34%	?	?	14%	0%
CCCCC1(C)OC(=O)C(=Cc2ccc(-c3ccc(Cl)c(C(=O)O)c3)o2)C(=O)O1 (stereo unspecified)	6%	-21	40µM*	20	2%	/	22µM*	45µM*	49µM*
COc1ccc(C2CC(c3ccccc3)Oc3cc(C)c(Cl)c(C)c32)cc1 (stereo unspecified)	5%	/	/	-2	/	17%	/	/	/
C#CCOc1ccc(/C=C2/C(=O)N(c3cccc(C(=O)O)c3)N=C2C)cc1OC	/	/	45µM*	-2	11%	?	45µM*	71µM*	97µM*
SMILES	aGal spleen mod	GLA inh pH 4.5	MLL CXXC-DNA inh	Menin MLL FP FL	Integrin act MD	Menin-MLL TR inh	MLL CXXC FP-Fl	MLL CXXC TxRed	MLL CXXC TRF
Cc1nc2nc(-c3cccs3)cn2nc1C	8%	3	35µM*	?	23%	-1%	126µM*	-3%	-1%
C/C(=N\Nc1nc2ccccc2c(=O)n1O)c1ccco1	/	/	?	-1	35%	17%	?	?	?
CC(=O)[O][Al][O]C(C)=O	/	/	-4%	6	/	11%	/	/	/
CSC1=C(C#N)C(=O)NC(c2ccccc2O)S1 (stereo unspecified)	0%	-11	13µM*	4	11%	/	80µM*	44%	?
N#CC(C#N)=C1C=C2C=C(N3CCCCC3)CCC2CC1 (stereo unspecified)	-2%	-4	?	/	-279%	?	0.14µM*	126µM*	199%
CCc1sc(C(C2C(=O)CC(C)(C)CC2=O)C2C(=O)CC(C)(C)CC2=O)cc1[N+](=O)[O-]	-4%	-11	?	-4	-17%	5%	0%	113µM*	31µM*
Nc1nc(SCc2ccc([N+](=O)[O-])cc2)c2ncn([C@@H]3O[C@H](CO)[C@H](O)[C@H]3O)c2n1	-14%	-4	-2%	-8	/	-3%	/	/	/
O=C(NC1CCCCC1)c1ccc(CS(=O)(=O)Cc2ccccc2F)o1	-5%	4	-2%	1	-12%	-27%	/	/	/
O=C(OCC1OC(OC(=O)c2cc(O)c(O)c(OC(=O)c3cc(O)c(O)c(O)c3)c2)[C@@H](OC(=O)c2cc(O)c(O)c(OC(=O)c3cc(O)c(O)c(O)c3)c2)C(OC(=O)c2cc(O)c(O)c(OC(=O)c3cc(O)c(O)c(O)c3)c2)C1OC(=O)c1cc(O)c(O)c(OC(=O)c2cc(O)c(O)c(O)c2)c1)c1cc(O)c(O)c(OC(=O)c2cc(O)c(O)c(O)c2)c1 (stereo partly specified)	-4%	?	63µM*	?	/	?	3.6µM*	4.5µM*	0.39µM*
